Laboratory results taken from the supplement of paper PMC6555819.

Tests used:
Test in all cases: PBM binding z-score (relative to random genomic background probes); higher = stronger binding; sequences stand for … in GC…GCGATTGACAGCGTAGAATGAAGG
[1] = test system: FXR:RXRa (NR concentration 270 nM, RXRa partner concentration 90 nM)
Outline: (§1)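 Antibodies against each partner of ligand-free nuclear receptor dimers (one per run) detected binding on custom Agilent 4×180K protein-binding microarrays after 1 h incubation. The double-stranded probes had 34-nt variable regions carrying direct-repeat seeds, single-nucleotide variants, half-site ablations and random human genomic background sequences. Binding z-scores, from regression-normalized fluorescence, use the random background probes as reference.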

[2] = test system: LXRa:RXRa (NR concentration 270 nM, RXRa partner concentration 90 nM)
Outline: as §1

[3] = test system: LXRa homodimer (NR concentration 270 nM)
Outline: as §1

[4] = test system: LXRb:RXRa (NR concentration 270 nM, RXRa partner concentration 90 nM)
Outline: as §1

[5] = test system: LXRb homodimer (NR concentration 270 nM)
Outline: as §1

[6] = test system: PPARa:RXRa (NR concentration 270 nM, RXRa partner concentration 90 nM)
Outline: as §1

[7] = test system: PPARg:RXRa (NR concentration 180 nM, RXRa partner concentration 90 nM)
Outline: as §1

[8] = test system: PPARg:RXRa 270nM:90nM, anti-RXR (NR concentration 270 nM, RXRa partner concentration 90 nM)
Outline: as §1

[9] = test system: PPARg:RXRa 30nM:10nM, anti-RXR (NR concentration 30 nM, RXRa partner concentration 10 nM)
Outline: as §1

[10] = test system: PPARg:RXRa 90nM:30nM, anti-RXR (NR concentration 90 nM, RXRa partner concentration 30 nM)
Outline: as §1

[11] = test system: PPARg:RXRa DBDmut IVT, anti-RXR (DBD mutation: RXRa K156A/R161A, NR concentration 270 nM, RXRa partner concentration 90 nM)
Outline: as §1

[12] = test system: PPARg:RXRa IVT, anti-PPARg (NR concentration 270 nM, RXRa partner concentration 90 nM)
Outline: as §1

[13] = test system: PPARg DBDmut:RXRa IVT, anti-PPARg (DBD mutation: PPARg1 K132A/R137A, NR concentration 270 nM, RXRa partner concentration 90 nM)
Outline: as §1

[14] = test system: PPARg DBDmut IVT, anti-PPARg (DBD mutation: PPARg1 K132A/R137A, NR concentration 270 nM)
Outline: as §1

[15] = test system: PPARg homodimer (NR concentration 180 nM)
Outline: as §1

[16] = test system: PXR:RXRa (NR concentration 270 nM, RXRa partner concentration 90 nM)
Outline: as §1

[17] = test system: PXR homodimer (NR concentration 270 nM)
Outline: as §1

[18] = test system: RARa:RXR (NR concentration 270 nM, RXRa partner concentration 90 nM)
Outline: as §1

[19] = test system: RARa homodimer (NR concentration 270 nM)
Outline: as §1

[20] = test system: RARb:RXRa (NR concentration 270 nM, RXRa partner concentration 90 nM)
Outline: as §1

| Sequence | PBM binding z-score [1] | PBM binding z-score [2] | PBM binding z-score [3] | PBM binding z-score [4] | PBM binding z-score [5] | PBM binding z-score [6] | PBM binding z-score [7] | PBM binding z-score [8] | PBM binding z-score [9] | PBM binding z-score [10] | PBM binding z-score [11] | PBM binding z-score [12] | PBM binding z-score [13] | PBM binding z-score [14] | PBM binding z-score [15] | PBM binding z-score [16] | PBM binding z-score [17] | PBM binding z-score [18] | PBM binding z-score [19] | PBM binding z-score [20] |
| --- | --- | --- | --- | --- | --- | --- | --- | --- | --- | --- | --- | --- | --- | --- | --- | --- | --- | --- | --- | --- |
| ACAGACAGGCGATGAAGGTAACTCAGGCTATCAT | -0.05 | -0.309 | -0.155 | -0.384 | -0.145 | -0.503 | 0.721 | -0.326 | 0.0512 | -0.438 | -0.645 | -0.444 | -0.214 | 0.247 | 0.743 | -0.467 | 0.0486 | -0.431 | -0.0743 | -0.249 |
| GCATATAGGTAATACATGGTGAAAGTCCGATTGT | -0.0336 | 0.0177 | 0.188 | -0.279 | -0.173 | 0.369 | 0.96 | 0.694 | 0.313 | 0.476 | 3.87 | 2.35 | 0.904 | 0.833 | 0.511 | 0.00943 | 0.145 | 0.174 | 0.397 | -0.202 |
| TCTTGTAGATCAATAGGAGGTTAAGAAAGATCGA | 0.54 | 1.36 | 0.474 | 0.851 | 0.157 | 1.36 | 0.389 | 1.57 | 2.93 | 2.25 | 1.97 | 0.955 | 0.693 | 0.624 | 0.344 | 0.712 | 0.557 | 1.04 | 0.522 | 0.202 |
| AGTCAAATTTCAGGACGAGGTAACGTAAAGCACG | 0.0503 | -0.145 | 0.0565 | 0.0191 | -0.153 | -0.229 | 0.688 | -0.178 | -0.0529 | -0.261 | -0.406 | 0.239 | 0.677 | 0.285 | 0.523 | -0.111 | 0.169 | 0.428 | 0.17 | 0.269 |
| ATACCAAGGTGATCGTGAGGTTGTTGATACTAAC | 0.619 | 0.547 | 0.106 | 0.338 | -0.241 | 0.626 | 0.435 | 0.149 | 0.0438 | 0.112 | 0.768 | 0.997 | 0.831 | 0.892 | 0.541 | 0.741 | 0.299 | 0.978 | 0.0495 | 0.63 |
| TCATATAGGTAAATGCTCGGTGAAAGTCCGATCT | 1.09 | 0.864 | 0.318 | 0.922 | -0.121 | 1.33 | 0.611 | 2.36 | 3.97 | 3.11 | 4.09 | 1.97 | 0.975 | 0.65 | 0.847 | 0.631 | 0.54 | 0.843 | 0.605 | 0.474 |
| CCTAGCATGCCAGGGTCACTCAAGCATTTCGCTT | 2.11 | 1.85 | -0.459 | 2.23 | -0.94 | 3.15 | 0.542 | 1.23 | -0.373 | 0.276 | -0.246 | 0.391 | -0.691 | -1.32 | 0.817 | 2.61 | -0.116 | 3.17 | -0.337 | 2.35 |
| TCTCGGAGGACACGAAAGCTCAGAGCTCGACATC | 0.278 | -0.178 | -0.494 | -0.291 | -1.33 | 0.0148 | 0.133 | 0.762 | 2.01 | 1.21 | 1.28 | 0.237 | -0.991 | -1.02 | -0.895 | -0.392 | -0.855 | -0.157 | -0.395 | 1.31 |
| CGTCCAAGGTGAATGCTAGGTCAGTGAAAGCATT | 0.506 | 1.19 | 0.158 | 0.617 | -0.905 | 1.73 | 0.352 | 0.668 | -0.499 | 0.352 | 2.03 | 2.41 | -0.677 | -0.549 | 0.968 | 0.776 | -0.645 | 1.8 | -0.245 | 2.42 |
| CCTAGCAGGCCAATCTGGGTCACGCAAGGCTTGA | 1.04 | 1.43 | -0.342 | 0.849 | -1.08 | 3.34 | 3.18 | 3.08 | 0.775 | 2.35 | 4.65 | 5.54 | 0.23 | -0.484 | 0.454 | 1.48 | -0.572 | 2.17 | -0.583 | 1.92 |
| CCTTACGGGTCACTGACTGGTTATAGCATTTGGA | 5.56 | 3.75 | 0.422 | 3.15 | -0.0702 | 4.99 | 4.13 | 4.14 | 1.38 | 2.81 | 3.65 | 3.69 | 0.987 | 0.315 | 3.15 | 3.1 | 0.287 | 4.06 | 2.05 | 4.02 |
| CGTCCAAGGTCAAGGTCAGGGAAAGAGACTCGAA | 7.19 | 5.97 | 1.22 | 4.87 | 0.963 | 6.11 | 6.41 | 7.28 | 3.93 | 5.91 | 4.11 | 5.09 | 0.821 | -0.224 | 4.18 | 5.28 | 1.82 | 5.45 | 2.88 | 5.72 |
| GCGACTGGGGCAAAGCAGGTTACCAGAAGGTTGG | 0.766 | 0.129 | -0.462 | 0.0356 | -1.38 | 1.3 | 1.17 | 1.42 | -0.461 | 0.594 | 4.49 | 3.54 | -1.13 | -0.78 | 0.00244 | 0.34 | -0.469 | 0.321 | -0.876 | 1.1 |
| CCTAGTTAGTCAAGGTCACACACGCTATAGGTAC | 4.07 | 4.91 | 3.93 | 3.98 | 1.49 | 3.99 | 2.29 | 2.75 | 1.02 | 1.79 | 1.6 | 2.69 | 1.12 | 1.42 | 3.64 | 4.25 | 2.22 | 4.4 | 2.9 | 4.01 |
